Source: PubChem BioAssay (NCI)
About 83,000 compounds went through this panel and 20% of them were active in at least one assay; those are over-represented in the sample as a whole.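 Activity criterion: percent growth below 10, measured after cells in 96-well plates were exposed to a single compound concentration for 48 hours.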 Values without a mark were called inactive. Calls of active or inactive are those of the source.

Tests used:
Experiment in all cases: NCI-60 one-dose screen, 48 h (100 = growth as untreated, 0 = no growth, -100 = all killed)
[1] = tested on: NCI-H23 lung; conditions: 10 µM unless noted
[2] = tested on: NCI-H226 lung; conditions: 10 µM unless noted
[3] = tested on: NCI-H322M lung; conditions: 10 µM unless noted
[4] = tested on: HOP-62 NSCLC; conditions: 10 µM unless noted
[5] = tested on: NCI-H460 lung; conditions: 10 µM unless noted
[6] = tested on: HOP-92 NSCLC; conditions: 10 µM unless noted
[7] = tested on: NCI-H522 lung; conditions: 10 µM unless noted
[8] = tested on: A549/ATCC NSCLC; conditions: 10 µM unless noted
[9] = tested on: 786-0 renal; conditions: 10 µM unless noted
[10] = tested on: COLO 205 colon; conditions: 10 µM unless noted
[11] = tested on: DU-145 prostate; conditions: 10 µM unless noted
[12] = tested on: K-562 leukemia; conditions: 10 µM unless noted
[13] = tested on: MALME-3M melanoma; conditions: 10 µM unless noted
[14] = tested on: MDA-MB-231 breast; conditions: 10 µM unless noted
[15] = tested on: RXF 393 renal; conditions: 10 µM unless noted
[16] = tested on: SF-268 CNS; conditions: 10 µM unless noted
[17] = tested on: SF-295 CNS; conditions: 10 µM unless noted
[18] = tested on: SF-539 CNS; conditions: 10 µM unless noted
[19] = tested on: UACC-257 melanoma; conditions: 10 µM
[20] = tested on: M14 melanoma; conditions: 10 µM unless noted

SMILES	growth [1]	growth [2]	growth [3]	growth [4]	growth [5]	growth [6]	growth [7]	growth [8]	growth [9]	growth [10]	growth [11]	growth [12]	growth [13]	growth [14]	growth [15]	growth [16]	growth [17]	growth [18]	growth [19]	growth [20]
NCCSC(c1ccccc1)(c1ccccc1)c1ccccc1	25.1%	68.6%	29.5%	40.8%	7.06% (active)	-2.14% (active)	-20.7% (active)	19.9%	37.9%	-42.8% (active)	-1.74% (active)	3.65% (active)	27.5%	-24.2% (active)	-7.93% (active)	27.4%	-45.9% (active)	-46.1% (active)	47.7%	-9.88% (active)
CCN(C(=O)c1cc2ncccc2[nH]1)[C@H]1CCC[C@@H](NCc2cccc(F)c2)C1	97.4%	101%	80.6%	105%	105%	92.1%	89.8%	102%	110%	18.7%	104%	105%	92%	91.4%	95.1%	102%	102%	98.5%	107%	113%
CC(C)[C@H](CO)Nc1nc(Nc2ccc(C(=O)NCCNS(=O)(=O)c3cccc4c(N(C)C)cccc34)c(Cl)c2)c2ncn(C(C)C)c2n1	25.3%	22%	15.4%	1.86% (active)	16.2%	-9.2% (active)	-31.5% (active)	0.602% (active)	-1.14% (active)	-69.3% (active)	29%	10.9%	51.2%	7.36% (active)	-57.1% (active)	0.765% (active)	-16.5% (active)	-50.2% (active)	3.15% (active)	23.5%
COc1ccc(OC)c(-c2ccc(-c3ccccc3N)c3[nH]c4ccccc4c23)c1	74.5%	75.2%	90.1%	80.9%	92.3%	80.8%	56.9%	68.7%	83.6%	87.5%	89.6%	76.2%	85%	74.1%	98.2%	79.1%	99.4%	93.2%	85%	84.6%
C=C1C(=O)O[C@H]2[C@H](O)[C@@H](C)CCC/C(C)=C/CC[C@@]3(C)O[C@@H]3C[C@@H]12	95.3%	80.9%	81%	96.3%	91.4%	58%	-17.3% (active)	80.7%	93.7%	90.7%	99.4%	79.2%	72%	77.9%	53.1%	96.1%	89.4%	84.2%	56.9%	92.8%
Cn1cc(C=O)c2ccccc21	96.4%	95.2%	97.8%	95.9%	104%	87.6%	98.3%	104%	99.2%	104%	111%	95.4%	87.9%	104%	105%	101%	107%	97.6%	105%	103%
COc1ccc(-c2nc3sccn3c2-c2ccnc(NCCCNS(=O)(=O)c3ccc(F)cc3)n2)cc1	1.5% (active)	-4.69% (active)	41.2%	30.9%	19.5%	44.2%	-1.46% (active)	14%	35.5%	1.87% (active)	10.9%	14.2%	12.7%	43.2%	52.9%	17.2%	12.9%	28.4%	26.1%	12.4%
COc1cc(NC(=O)CSc2nc3ccc(C)cc3c(=O)n2-c2ccccc2)cc(OC)c1OC	84.1%	82.6%	101%	91.2%	101%	49.5%	68.7%	83.9%	89.4%	111%	110%	87.1%	90.5%	77.3%	86.2%	86.2%	92.2%	93.6%	83%	79.9%
COc1cc(CNC(=O)CCSc2nc3ccccc3c(=O)n2Cc2cc(OC)c(OC)c(OC)c2)cc(OC)c1OC	51.6%	70%	60.1%	29.3%	13.7%	44.6%	10.2%	35%	56.1%	25.8%	58.1%	8.67% (active)	40.9%	46%	43.6%	50.4%	36.6%	25.4%	59.1%	6.56% (active)
Nc1c(C(=O)Nc2ccccc2)sc2nc3c(cc12)CCC3	87.9%	85.3%	101%	96.4%	91%	55.6%	83.9%	91.2%	101%	108%	96.8%	35.4%	77.9%	80.7%	95.4%	94%	106%	80.2%	90.5%	69.7%
COc1ccc(/C=C/c2nc(N3CCOCC3)c3nc(Cl)c(Cl)cc3n2)cc1OC	99.7%	102%	145%	115%	106%	105%	83.1%	96.5%	99.8%	105%	101%	77.7%	144%	110%	109%	105%	87.9%	98.8%	111%	103%
CCN(CC)CCCC(C)N=c1cc(Nc2cc(=NC(C)CCCN(CC)CC)c3cc(OC)ccc3o2)oc2ccc(OC)cc12 (stereo not given)	-43.3% (active)	2.33% (active)	-38.4% (active)	-41.6% (active)	-38.7% (active)	-29.9% (active)	-78.6% (active)	-48.6% (active)	-7.34% (active)	-96.2% (active)	2.37% (active)	-38.4% (active)	-80.1% (active)	-51.7% (active)	-68.4% (active)	-32.1% (active)	-9.83% (active)	-90.2% (active)	-79.1% (active)	-87.9% (active)
COc1ccc(C(=O)c2cc(OC)c(OC)c(OC)c2)cc1/C=C/C(=O)c1ccc2c(c1)OCO2	-3.44% (active)	0.564% (active)	52.9%	69.8%	14.6%	64%	-43% (active)	53.5%	29.6%	27.9%	33.8%	12.9%	12.5%	11.2%	17.4%	8.85% (active)	77.3%	-33.8% (active)	51.3%	25.3%
Cc1cc(-c2ccccc2)c(C)n1Cc1ccc(Cl)cc1	65.8%	71.3%	68.1%	55.4%	20.8%	54.2%	37.5%	33.7%	47.8%	38.2%	86.6%	13%	59.4%	67%	61.4%	58.5%	39.7%	39.4%	48.4%	17.7%
O=C(N/N=C/c1c(Cl)cccc1Cl)c1ccccc1Nc1ccnc(C(F)(F)F)c1	46%	65.2%	58.6%	67.2%	36.1%	71.5%	52.6%	49.2%	75%	94.7%	109%	78.4%	81%	73.8%	49.3%	73.2%	72.9%	86.6%	60.4%	71.6%
CCCCCc1c(C)[nH]c(/C=c2\[nH]/c(=C3/C=c4ccccc4=N3)cc2OC)c1C	-42.1% (active)	-16.4% (active)	-8.17% (active)	-56.7% (active)	2.12% (active)	-56.8% (active)	-45.8% (active)	-21.8% (active)	-68.3% (active)	-76.5% (active)	5.25% (active)	-9.81% (active)	-65% (active)	-80.5% (active)	-46.7% (active)	-38.3% (active)	-60.2% (active)	-67.1% (active)	-42.4% (active)	-81.6% (active)
